We go through 13 compounds from the supplement of paper PMC6658780.

Each structure is given as a SMILES string. Where a name gives a salt, the structure may show the parent alone. ± gives the standard deviation of the averaged measurements.

The test system of this assay is Escherichia coli ATCC BAA-2469. Description: percent growth inhibition of drug + antibiotic vs DMSO control; higher = more growth inhibition. As to the method: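 Prestwick drugs tested at 20 uM and 7 uM with an antibiotic at 0.125x MIC (16 mg/L when MIC >128 mg/L) against E. coli ATCC BAA-2469 (NDM-1) in CAMHB, 384-well plates, duplicate runs. Percent growth inhibition was computed from OD600 (24 h minus 0 h) relative to DMSO wells. Drug + DMSO-only wells are also given. […]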

[1] abbreviates: antibiotic (0.125x MIC): ciprofloxacin, 7 µM.
Where [2] appears, read: antibiotic (0.125x MIC): gentamicin, 7 µM.
Setting [3] is: antibiotic (0.125x MIC): gentamicin, 20 µM.
[4] abbreviates: antibiotic (0.125x MIC): meropenem, 7 µM.
[5] abbreviates: antibiotic (0.125x MIC): ciprofloxacin, 20 µM.
The mark [6] stands for this setting: antibiotic (0.125x MIC): meropenem, 20 µM.

`C[C@H]1[C@H](NC(=O)/C(=N\OC(C)(C)C(=O)O)c2csc(N)n2)C(=O)N1S(=O)(=O)O` [Aztreonam]: the percent growth inhibition is 0.0872 ± 14% under setting [1], 24.6 ± 5.5% under setting [2], 81.2 ± 19% under setting [3] and 14.9 ± 16% under setting [4].
`Oc1c(I)cc(Cl)c2cccnc12` [Clioquinol]: the percent growth inhibition was determined as 7.92 ± 1.7% under setting [1]; 61.08 ± 0.34% under setting [5]; 12.9 ± 5.2% under setting [2]; 88.9 ± 10% under setting [3]; 7.81 ± 2.7% under setting [4].
Consider `O=c1[nH]c(=O)n([C@H]2C[C@H](O)[C@@H](CO)O2)cc1C(F)(F)F` [Trifluridine], for which the percent growth inhibition reads like this: under setting [1], 4.99 ± 6.6%; under setting [5], 25.5 ± 3.5%; under setting [2], 6.11 ± 0.34%.
As for `COC(=O)N/N=C/c1c[n+]([O-])c2ccccc2[n+]1[O-]` [Carbadox], the percent growth inhibition came to 35.21 ± 0.15% under setting [1]; 68.9 ± 6.1% under setting [5]; 46.5 ± 17% under setting [2]; 85 ± 3.9% under setting [3]; 39.9 ± 16% under setting [4]; 78.3 ± 7.7% under setting [6].
For the compound `O=C(N[C@H](CO)[C@H](O)c1ccc([N+](=O)[O-])cc1)C(Cl)Cl` [Chloramphenicol], the percent growth inhibition runs as follows: under setting [1], 18.4 ± 4.5%; under setting [5], 92.4 ± 9.2%; under setting [2], 38.6 ± 9.3%; under setting [3], 102 ± 3.6%; under setting [4], 40.2 ± 7%; under setting [6], 89.3 ± 10%.
On to `CO[C@H]1/C=C/O[C@@]2(C)Oc3c(C)c(O)c4c(O)c(c5c(nc6cc(C)ccn65)c4c3C2=O)NC(=O)/C(C)=C\C=C\[C@H](C)[C@H](O)[C@@H](C)[C@@H](O)[C@@H](C)[C@H](OC(C)=O)[C@@H]1C` [Rifaximin], for which the percent growth inhibition runs as follows: under setting [5], 99.44 ± 0.47%; under setting [2], 68.8 ± 13%; under setting [4], 94.7 ± 4.2%; under setting [6], 99 ± 1.7%.
`CO[C@H]1/C=C/O[C@@]2(C)Oc3c(C)c(O)c4c(O)c(c(/C=N/N5CCN(C6CCCC6)CC5)c(O)c4c3C2=O)NC(=O)/C(C)=C\C=C\[C@H](C)[C@H](O)[C@@H](C)[C@@H](O)[C@@H](C)[C@H](OC(C)=O)[C@@H]1C` [Rifapentine]: the percent growth inhibition is 99.9 ± 4.6% under setting [5] and 96.3 ± 5.3% under setting [6].
As to `Oc1c(Cl)cc(Cl)c2cccnc12` [Chloroxine], the percent growth inhibition turned out to be 40 ± 13% under setting [2] and 112 ± 19% under setting [3].
Regarding `COc1ccccc1OCC(O)CO` (stereo not given) [Guaifenesin], the percent growth inhibition was 2.34 ± 2.3% under setting [2] and -4.21 ± 1.2% under setting [4].
Turning to `CO/N=C(\C(=O)N[C@@H]1C(=O)N2C(C(=O)O)=C(COC(N)=O)CS[C@H]12)c1ccco1` [Cefuroxime sodium salt], the percent growth inhibition under setting [2] was -0.221 ± 4.4%.
Regarding `O=C(Nc1ccc([N+](=O)[O-])cc1Cl)c1cc(Cl)ccc1O` [Niclosamide], the percent growth inhibition under setting [2] was determined as 10.1 ± 2%.
Take `Nc1c2ccccc2nc2ccccc12` [Aminacrine]: the percent growth inhibition runs as follows: under setting [4], 13.7 ± 12%; under setting [6], 40.9 ± 17%.
The matching figures for `Cc1cc(N)c2ccccc2[n+]1CCCCCCCCCC[n+]1c(C)cc(N)c2ccccc21` [Dequalinium dichloride]: -1.34 ± 1.8% and 34.5 ± 0.8%.
